Compounds with a hit are over-represented: about 4.2% of the library has one in this group of screens.
hcDAF12 agonist: activates DAF-12 receptor from parasite H. contortus; activation, % at 6.8 µM; HEK293 hcDAF-12 lit1-tk-luc reporter, luminescence; 0% DMSO, 100% Δ7-dafachronic acid; 370,000 compounds, 1.4% hits;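 active = activation above the mean of all tested compounds plus 3 SD, cut at about 5.5% in these data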;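 also: 100% = response to 3 µM Δ7-dafachronic acid high control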
DAX1 StAR inh: blocks DAX1 repression of SF-1 activated StAR promoter; HEK293T StAR-luciferase reporter, SF-1/DAX-1 repression relief; inhibition, % at 6.8 µM; 370,000 compounds, 1.1% hits;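 active = inhibition above the mean over all tested compounds plus 3 SD, cut at about 3.6% in these data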;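 also: 0% = DAX-1 cells with DMSO and 100% = cells lacking DAX-1 with DMSO; higher inhibition means more luminescence from relief of DAX-1 repression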
SMARCA2 act: SMARCA2 function activation, primary screen. activation, % at 9.1 µM. 370,000 compounds, 1% hits. MG213 cells, MMTV-luciferase reporter, dexamethasone, overnight; in the data active = activation above about 7.8%;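 also: 0% = vehicle wells and 100% = reference activator wells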
ssDAF12 agonist: activates DAF-12 receptor from parasite S. stercoralis; HEK293 ssDAF-12/GRIP1 lit1-tk-luc reporter, luminescence; % of 3 µM dafachronic acid response; activation, % at 6.8 µM; 370,000 compounds, 1% hits; AID 652126;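 active = activation above the mean over all tested compounds plus 3 SD, cut at about 0.9% in these data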;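 also: 0% = DMSO-only wells and 100% = 3 µM delta7-dafachronic acid wells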
hgDAF-12 ag: activates the H. glycines DAF-12 receptor ligand-binding domain; HEK293 GAL4-hgDAF12 UAS-luciferase reporter, agonist luminescence; normalized to butyrate control; activation, % at 6.8 µM; 370,000 compounds, 1.8% hits; AID 687014;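 active = activation above a cutoff set at the mean of all screened compounds plus 3 SD, cut at about 10% in these data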;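 also: 0% = DMSO wells and 100% = sodium butyrate wells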
DAX1 inh confirm: NR0B1 (human) inhibition, confirmation | shares compounds with DAX1 StAR inh | HEK293T StAR-promoter luciferase reporter, SF-1/DAX-1 repression | inhibition, % at 6.8 µM | 2,400 compounds, 87% hits | AID 652134;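 active = inhibition above the average of every tested compound plus 3 SD, cut at about 3.8% in these data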;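 also: 0% = DAX-1 cells with DMSO and 100% = no DAX-1 control cells with DMSO; active compounds raise luminescence by relieving repression of the StAR reporter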
Target sequence (P51843 whole entry, looked up): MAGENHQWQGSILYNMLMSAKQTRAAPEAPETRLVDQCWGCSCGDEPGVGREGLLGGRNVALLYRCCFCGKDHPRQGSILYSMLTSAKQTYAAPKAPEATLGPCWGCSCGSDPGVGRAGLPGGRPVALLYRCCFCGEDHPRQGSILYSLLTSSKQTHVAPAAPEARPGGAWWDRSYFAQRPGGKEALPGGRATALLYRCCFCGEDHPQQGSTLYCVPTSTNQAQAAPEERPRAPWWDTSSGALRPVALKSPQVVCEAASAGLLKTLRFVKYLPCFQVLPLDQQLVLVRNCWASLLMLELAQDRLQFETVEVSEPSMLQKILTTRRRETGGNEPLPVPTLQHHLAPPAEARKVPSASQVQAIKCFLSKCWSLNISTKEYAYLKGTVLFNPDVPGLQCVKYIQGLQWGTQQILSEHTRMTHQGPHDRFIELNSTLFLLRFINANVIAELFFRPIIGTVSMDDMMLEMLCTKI
SF1 mutant ctr: nonselective inhibitor or artifact in SF-1 mutant DAX1 counter-screen; shares compounds with DAX1 StAR inh; HEK293 StAR-luciferase, SF-1 AF2 mutant, luminescence; inhibition, % at 6.8 µM; 2,400 compounds, 78% hits;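 active = inhibition above the mean of all tested compounds plus 3 SD, cut at about 3% in these data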;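 also: 0% = DAX-1 transfected cells with DMSO and 100% = cells without DAX-1 with DMSO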
LXRb hcDAF ctr: activates human LXR-beta, counter-screen for hcDAF-12 agonists | shares compounds with hcDAF12 agonist | HEK293 Gal4-LXR tk-luc reporter, luminescence, 24 h; normalized: DMSO 0%, positive control 100% | activation, % at 6.8 µM | 3,400 tested, under 10 active;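 active = mean percent activation of the reporter above a cutoff set as the average over tested compounds plus their standard deviation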
hcDAF12 ag: confirmation of H. contortus DAF-12 agonists; 3,400 compounds, 61% hits; HEK293 hcDAF-12 lit1-tk-luc reporter, luminescence; % of Δ7-dafachronic acid response; activation, % at 6.8 µM; AID 743032; shares compounds with hcDAF12 agonist;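 active = mean activation across triplicate tests above the threshold derived from the earlier primary screen, cut at about 5.5% in these data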;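 also: 0% = DMSO only wells and 100% = 3 µM Δ7-dafachronic acid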
An asterisk follows results filed as active; nt = no result shown.

SMILES	hcDAF12 agonist	DAX1 StAR inh	SMARCA2 act	ssDAF12 agonist	hgDAF-12 ag	DAX1 inh confirm	SF1 mutant ctr	LXRb hcDAF ctr	hcDAF12 ag
CCc1cc(-c2ccc3c(c2)COc2c4ccccc4nn2-3)on1	7.0*	4.5*	3	0	8	11*	5.1*	2	9.3*
O=[N+]([O-])c1cc(C=NN2CCN(Cc3ccccc3Cl)CC2)ccc1Cl	1	-2	4	0	2	nt	nt	nt	nt
C(=Cc1c[nH]c2ccccc12)c1nccc2ccccc12	24*	15*	5	4.1*	23*	14*	7.1*	2	18*
NC(Cc1ccc(O)cc1)C(=O)NN=Cc1ccccc1Cl (stereo unspecified)	0	2	-1	0	4	nt	nt	nt	nt
O=C(c1cccs1)n1ccc2ccc(-c3ccc4ccn(Cc5ccccc5)c4c3)cc21	0	2	-3	1	0	nt	nt	nt	nt
CN(C)c1ccc(-c2nc3ccccc3c(=O)[nH]2)cc1	10*	5.0*	0	1	15*	15*	4.5*	2	12*
O=C(Nc1ccc(N2CCCC2)cc1)c1cccc(F)c1	8.8*	4.6*	2	0	11*	10*	2	1	5.7*
O=C(/C=C/Nc1ccccc1F)c1cccs1	26*	5.7*	6	3.9*	29*	15*	7.8*	2	22*
COc1ccc(-c2c(C(=O)c3ccccc3)[nH]c(N)c2C(=O)c2c[nH]c3ccccc23)cc1OC	3	nt	nt	-1	1	nt	nt	nt	nt
CNS(=O)(=O)c1cccc(C(=O)NCC2(N3CCCCC3)CCCCC2)c1	2	0	-4	-1	-1	nt	nt	nt	nt
N/C(=N\OC(=O)c1cccc(Br)c1)c1ccccn1	17*	8.9*	1	1.4*	3	17*	11*	1	12*
COc1ccccc1CNC(=O)C/C(C)=N/NC(=O)Cc1ccc(Cl)cc1	1	0	0	-1	3	nt	nt	nt	nt
CC(C)(C)NC(=O)NC(=O)COc1ccc(Br)cc1Br	6.6*	7.5*	2	0	17*	18*	6.0*	2	9.5*
Fc1ccc(-c2nc3n(n2)Cc2ccccc2-3)cc1	18*	5.5*	7	4.2*	18*	14*	8.6*	2	16*
O=C(COC(=O)c1ccc([N+](=O)[O-])o1)NC1CCCC1	-1	3	-4	-1	1	nt	nt	nt	nt
CCCN(CC1CC1)C(=O)c1oc(=O)c2ccccc2c1-c1ccc(C)cc1	-3	-1	-6	-2	-2	nt	nt	nt	nt
CCCCNC(=O)c1cc(-c2ccc(OC)c(OC)c2)on1	0	0	1	-1	6	nt	nt	nt	nt
Cc1onc(-c2c(F)cccc2Cl)c1C(=O)NC1CC1	1	1	0	-1	0	nt	nt	nt	nt
Cc1ccc2nc(CSc3nc(C)ccc3C#N)[nH]c2c1	19*	6.0*	-4	1.4*	18*	16*	6.2*	2	26*
Cn1c(SCC(=O)Nc2ccccc2)nc2c([nH]c3ccccc32)c1=O	1	0	1	-1	1	nt	nt	nt	nt
Cc1cccc(Cn2cc(CN3CC(N4CCN(CCOC(=O)c5cc6ccccc6o5)CC4)CS3(=O)=O)nn2)c1 (stereo unspecified)	1	0	-1	0	-1	nt	nt	nt	nt
Cn1cc(/C=C2/SC(=O)N(c3ccccc3)C2=O)c2ccccc21	4	1	-1	0	6	nt	nt	nt	nt
C=CCNC1CCC12CCC(c1ccccc1)CC2 (stereo unspecified)	3	nt	nt	-1	1	nt	nt	nt	nt
COc1cccc(N2CCN(C(=O)c3ccc(CS(=O)c4ccccc4C)o3)CC2)c1 (stereo unspecified)	-3	1	2	-1	-3	nt	nt	nt	nt
NS(=O)(=O)c1ccc(NC(=O)c2ccc(-c3ccccc3)cc2)cc1	0	1	4	-1	3	nt	nt	nt	nt
SMILES	hcDAF12 agonist	DAX1 StAR inh	SMARCA2 act	ssDAF12 agonist	hgDAF-12 ag	DAX1 inh confirm	SF1 mutant ctr	LXRb hcDAF ctr	hcDAF12 ag
Cc1ccsc1C(=O)OCc1csc(-c2ccccc2)n1	13*	4.7*	5	2.7*	16*	21*	14*	1	14*
CC(NC(=O)c1ccc(Br)o1)C1CCCO1 (stereo unspecified)	-1	0	0	-1	1	nt	nt	nt	nt
Cc1ccc(N/C=C/C(=O)c2cccs2)cc1	10*	8.3*	4	1.4*	22*	6.3*	2	2	14*
O=C1c2ccccc2C(=O)C1c1ccc2ccccc2n1	24*	5.8*	6	4.4*	20*	0	-3	2	21*
O=C(CSc1nc2ccccc2nc1N1CCCCC1)N1CCN(S(=O)(=O)c2ccccc2)CC1	-4	-1	-7	-1	4	nt	nt	nt	nt
O=C(NC(Sc1ccc(Cl)cc1)C(=O)O)c1ccccc1 (stereo unspecified)	0	0	-3	-1	2	nt	nt	nt	nt
Cc1ccc(NC(=O)c2cc(-c3ccco3)on2)cc1	1	0	-1	-2	3	nt	nt	nt	nt
Cc1cc(NC(=O)c2sc3ccccc3c2O)no1	12*	6.5*	6	1	8	8.1*	6.2*	1	7.2*
CCCn1c(C)cc(C(=O)COC(=O)c2nccnc2N)c1C	7.4*	5.7*	3	1.3*	13*	15*	5.6*	1	5.9*
CCOc1ccc(OCc2cccc(C(=O)O)c2)cc1	8.8*	6.6*	0	1.0*	11*	15*	7.9*	2	15*
COc1ccccc1NC(CC(=O)c1ccccc1)C(=O)OCC(=O)c1ccc(C)c(C)c1 (stereo unspecified)	17*	7.8*	6	3.3*	22*	21*	8.1*	1	12*
Cc1ccc(-c2cc(=O)c3cc(F)ccc3[nH]2)cc1	1	1	2	-1	4	nt	nt	nt	nt
Cc1c(C(=O)Nc2nc3ccccc3[nH]2)oc2ccccc12	24*	5.7*	4	3.8*	21*	14*	7.4*	2	13*
O=C(COc1ccc(Cl)cc1Cl)Nc1ccc(Cl)cn1	8.8*	6.2*	5	0	11*	8.3*	3.5*	2	8.1*
Cc1ccc(NC(=O)CNC(=O)c2sc3ccccc3c2Cl)nc1	7.0*	4.6*	3	0	6	4.8*	3.4*	0	3
